We go through 39 compounds from PubChem BioAssay (NCATS).

SMILES strings stand for the structures. Inconclusive results are not listed. A call without a number means that no potency is given here. The source made the active and inactive calls. The call rests on the fitted dose curve; in most records, active means well fitted cell-killing curve with a large enough effect; inconclusive means small, poorly fitted or top-dose-only effect, or effect the other way; inactive means flat fitted curve, though single readings scatter.
Potency means the concentration at half of the fitted maximal effect.

In the first experiment the test system is JEG-3. Put plainly: Primary qHTS to identify gynecologic anti-cancer compounds using libraries of approved drugs and bioactive compounds (AID 1345084). Further: nearly all actives have a fitted effect of over 55% in size. The conditions noted are these: Gynecologic cancer cell panel viability, ATPlite luminescence, 48 h; series mostly up to 57.5 µM. The method, boiled down:
(§1)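 Five-point cytotoxicity, 48 h drug exposure at 37 C, 5% CO2, on cells seeded 16 h beforehand. ATP content read by ATPlite luminescence.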
In general terms: In qHTS, concentration-response curves come from the screen itself.
`O=C(O)/C=C/c1cc2c(cc1O[C@@H]1O[C@H](CO)[C@@H](O)[C@H](O)[C@H]1O)OCO2`: the Potency entry is “inactive”.

As to `CC(C)O[C@@H]1O[C@H](CO)[C@@H](O)[C@H](O)[C@H]1O`, the Potency entry was “inactive”.

Take `CC1=C2C3OC(=O)C(C)C3(O)CCC2(C)CCC1O` (stereo not given): the Potency entry is “inactive”.

Turning to `COC(=O)CC1CC(c2ccc(O)cc2)=NO1` (stereo not given), the Potency result is “inactive”.

As for `CC(=O)C12OC(C)(C)OC1CC1C3CCC4=CC(=O)C=CC4(C)C3(F)C(O)CC12C` (stereo not given), the Potency entry is “inactive”.

On to `C[C@H]1O[C@@H](O[C@H]2CC[C@@]3(C)C(CC[C@]4(C)C3CC=C3C5CC(C)(C)CC[C@]5(C(=O)O)CC[C@]34C(=O)O)C2(C)C)[C@H](O)[C@@H](O)[C@@H]1O` (stereo not given in full), for which the Potency entry was “inactive”.

Consider `C=C1CCC2C(C)(C(=O)OC)CCCC2(C)C1CCC(C)CC(=O)O` (stereo not given), for which the Potency result is “inactive”.

Turning to `COc1ccccc1Oc1ccc(N(Cc2cccnc2)S(=O)(=O)CC(F)(F)F)cc1`, the Potency entry is “inactive”.

For the compound `COc1ccc(Cl)c(Nc2nc3ccccc3nc2NS(=O)(=O)c2cccc(NC(=O)C(C)(C)N)c2)c1`, the Potency entry was “inactive”.

For the compound `COC(=O)C1=CO[C@@H](O[C@@H]2O[C@H](CO)[C@@H](O)[C@H](O)[C@H]2O)[C@H]2[C@@H]1C=C[C@@]21C=C([C@H](C)O)C(=O)O1`, the Potency result was “inactive”.

`CC1(C)CC2=C3C=CC4C5(C)CCC(O)C(C)(C)C5CCC4(C)C3(C)CCC2(C)C(O)C1` (stereo not given): the Potency entry is “inactive”.

As to `O=C(O)c1ccc(OC2OC(CO)C(O)C(O)C2O)cc1` (stereo not given), the Potency result is “inactive”.

As to `CC(C)CN(C[C@@H](O)[C@H](Cc1ccccc1)NC(=O)O[C@@H]1CO[C@H]2OCC[C@H]21)S(=O)(=O)c1ccc(N)cc1`, the Potency entry was “inactive”.

For `C=C1C[C@]23C[C@H]1CC[C@H]2[C@@]1(C)CCC[C@@]2(C)C(=O)O[C@@H]([C@@H]3O)[C@@H]12`, the Potency entry was “inactive”.

As to `CC(=O)O[C@H]1C[C@@]2(C)[C@@H](CC[C@H]3[C@@]4(C)C=CC(=O)[C@@H](C)[C@@H]4[C@H](O)C(=O)[C@@]32C)/C1=C(/CCC=C(C)C)C(=O)O`, the Potency result is “inactive”.

Take `COC(=O)N[C@H](C(=O)N1[C@@H]2CC[C@@H](C2)[C@H]1c1nc2ccc(-c3ccc4c(c3)C(F)(F)c3cc(-c5cnc([C@@H]6CCC7(CC7)N6C(=O)[C@@H](NC(=O)OC)C(C)C)[nH]5)ccc3-4)cc2[nH]1)C(C)C`: the Potency entry was “inactive”.

In the case of `COc1ccc(C2(O)c3ccccc3NC(=O)C2O)cc1` (stereo not given), the Potency result was “inactive”.

In the case of `O=C(CN1C(=O)C2(CCCC2)NCC1c1cc(F)cc(F)c1)Nc1ccc2c(c1)CC1(C2)C(=O)Nc2ncccc21` (stereo not given), the Potency entry is “inactive”.

In the case of `C=C1C(=O)OC2CC3(C)C(CC12)C(C)=CC(O)C3OC(C)=O` (stereo not given), the Potency entry is “inactive”.

Turning to `C[C@@H]1O[C@@H](O[C@H]2[C@H](OC(=O)[C@]34CCC(C)(C)C[C@H]3C3=CCC5[C@@]6(C)C[C@H](O)[C@H](O[C@@H]7O[C@H](CO)[C@@H](O[C@H]8OC[C@](O)(CO)[C@H]8O)[C@H](O)[C@H]7O)[C@@](C)(CO)C6[C@H](O)C[C@@]5(C)[C@]3(C)C[C@H]4O)OC[C@H](O)[C@@H]2O)[C@H](O)[C@H](O)[C@H]1O[C@@H]1OC[C@@H](O)[C@H](O[C@@H]2OC[C@](O)(CO)[C@H]2O)[C@H]1O` (stereo not given in full), the activity change, negative = cytotoxicity is 23.3% [at 6.55 µM] (inactive).

For the compound `O=C(O)[C@H](Cc1ccc(Nc2nccc3ccncc23)cc1)NC1=C(Br)C(=O)C12CCCCC2`, the Potency result was “inactive”.

As for `CC(C)C(C(=O)N(C)C(C)C(N)=O)N(C)C(=O)C1CCCN1C(=O)/C=C/C=C/C(O)C(C)O` (stereo not given), the Potency entry is “inactive”.

For `Nc1nc2c(c(=O)[nH]1)C[C@@H](CCc1ccc(C(=O)N[C@@H](CCC(=O)O)C(=O)O)cc1)CN2`, the Potency is 10 µM (active).

Consider `CC1(O)CCCC2(C)C1CCC13CC(CO)C(CCC12)C3` (stereo not given), for which the Potency result was “inactive”.

For `CC(=O)/C=C/[C@H]1[C@](C)(O)[C@@H](O)[C@H](OC(C)=O)C2C(C)(C)CCC[C@@]21C` (stereo not given in full), the Potency entry is “inactive”.

As for `C=C(C(=O)OC)C1C(O)CC2(C)C(=O)CCC(O)(CO)C2C1O` (stereo not given), the Potency entry is “inactive”.

For the next experiment, the system named is OV90. The description is as above. The conditions noted are these: Gynecologic cancer cell panel viability, ATPlite luminescence, 48 h; series mostly up to 57.5 µM. The method, boiled down:
as §1
A general note: Cellular ATP, detected with luciferase, serves as a proxy for viable cell number.
Turning to `COC(=O)CC(C)(O)CC(=O)OCc1ccc(O[C@@H]2O[C@H](CO)[C@@H](O)[C@H](O)[C@H]2O)cc1` (stereo not given in full), the Potency entry is “inactive”.

On to `CC[C@@H](O)C[C@@H]1C(C)=C[C@@H]2CCCC[C@@H]2[C@@]1(C)C(=O)O`, for which the Potency entry was “inactive”.

Consider `C=C1CCC2C(C)(C(=O)O)CCCC2(C)C1CC/C(=C\CO)CO` (stereo not given), for which the Potency result was “inactive”.

In the case of `Cc1oc2ccccc2c1CNC(=O)NCc1cccs1`, the Potency entry was “inactive”.

Take `CCC(C)C(=O)OC1CC(C)C=C2C=CC(C)C(CCC(O)CC(O)CC(=O)O)C21` (stereo not given): the Potency result was “inactive”.

Take `C[C@]12C=C[C@@]3(CCC4[C@](C)(CO)CCC[C@@]4(C)C3CC1)C2` (stereo not given in full): the Potency entry is “inactive”.

For `CC(C)CC1NC(=O)C(C)NC(=O)C(CC(C)C)OC(=O)CCCNC1=O` (stereo not given), the Potency result is “inactive”.

Turning to `COC1/C=C/C(C)(O)C(SCC(N)C(=O)O)CC(=O)OC(C)C(C)CC/C=C/1C` (stereo not given), the Potency entry is “inactive”.

`CC/C=C\CC1C(=O)C=CC1(CCCCCCCC(=O)O)OC(C)=O` (stereo not given): the Potency entry is “inactive”.

In the case of `CC1OC(OC2C(C)OC(OC3C(O)C(CO)OC(O[C@H]4CC[C@@]5(C)C(CC[C@]6(C)C5CC=C5C7[C@@H](C)[C@H](C)CC[C@]7(C(=O)O)CC[C@]56C(=O)O)C4(C)C)C3O)C(O)C2O)C(O)C(O)C1O` (stereo not given in full), the activity change, negative = cytotoxicity is 0.765% [at 11.6 µM] (inactive).

With `C[C@@H]1O[C@@H](OC[C@H]2O[C@@H](OC(CCCCc3ccc(O)cc3)CCc3ccc(O)cc3)[C@H](O)[C@@H](O)[C@@H]2O)[C@H](O)[C@H](O)[C@H]1O` (stereo not given in full), the Potency entry is “inactive”.

Take `CC(c1ncncc1F)C(O)(Cn1cncn1)c1ccc(F)cc1F` (stereo not given): the Potency entry is “inactive”.

Regarding `CC1(C=O)CC[C@]2(C(=O)O[C@@H]3O[C@H](CO)[C@@H](O)[C@H](O)[C@H]3O)CC[C@]3(C)C(=CCC4[C@@]5(C)C[C@H](O)[C@H](O[C@@H]6OC[C@@H](O)[C@H](O)[C@H]6O)[C@@](C)(CO)C5CC[C@]43C)C2C1` (stereo not given in full), the activity change, negative = cytotoxicity is 9.96% [at 11.6 µM] (inactive).

Regarding `O=C(O)/C=C/c1cc2c(cc1O[C@@H]1O[C@H](CO)[C@@H](O)[C@H](O)[C@H]1O)OCO2`, the Potency entry is “inactive”.

For the compound `CC(C)O[C@@H]1O[C@H](CO)[C@@H](O)[C@H](O)[C@H]1O`, the Potency entry is “inactive”.

Take `CC1=C2C3OC(=O)C(C)C3(O)CCC2(C)CCC1O` (stereo not given): the Potency entry was “inactive”.

On to `COC(=O)CC1CC(c2ccc(O)cc2)=NO1` (stereo not given), for which the Potency result is “inactive”.

`CC(=O)C12OC(C)(C)OC1CC1C3CCC4=CC(=O)C=CC4(C)C3(F)C(O)CC12C` (stereo not given): the Potency result is “inactive”.

As to `C[C@H]1O[C@@H](O[C@H]2CC[C@@]3(C)C(CC[C@]4(C)C3CC=C3C5CC(C)(C)CC[C@]5(C(=O)O)CC[C@]34C(=O)O)C2(C)C)[C@H](O)[C@@H](O)[C@@H]1O` (stereo not given in full), the Potency entry is “inactive”.

For the compound `C=C1CCC2C(C)(C(=O)OC)CCCC2(C)C1CCC(C)CC(=O)O` (stereo not given), the Potency entry is “inactive”.

In the case of `COc1ccccc1Oc1ccc(N(Cc2cccnc2)S(=O)(=O)CC(F)(F)F)cc1`, the Potency result is “inactive”.

As for `COc1ccc(Cl)c(Nc2nc3ccccc3nc2NS(=O)(=O)c2cccc(NC(=O)C(C)(C)N)c2)c1`, the Potency result is “inactive”.

For the compound `COC(=O)C1=CO[C@@H](O[C@@H]2O[C@H](CO)[C@@H](O)[C@H](O)[C@H]2O)[C@H]2[C@@H]1C=C[C@@]21C=C([C@H](C)O)C(=O)O1`, the Potency result is “inactive”.

`CC1(C)CC2=C3C=CC4C5(C)CCC(O)C(C)(C)C5CCC4(C)C3(C)CCC2(C)C(O)C1` (stereo not given): the Potency result is “inactive”.

Regarding `O=C(O)c1ccc(OC2OC(CO)C(O)C(O)C2O)cc1` (stereo not given), the Potency result was “inactive”.

Regarding `CC(C)CN(C[C@@H](O)[C@H](Cc1ccccc1)NC(=O)O[C@@H]1CO[C@H]2OCC[C@H]21)S(=O)(=O)c1ccc(N)cc1`, the Potency result was “inactive”.

In the case of `C=C1C[C@]23C[C@H]1CC[C@H]2[C@@]1(C)CCC[C@@]2(C)C(=O)O[C@@H]([C@@H]3O)[C@@H]12`, the Potency result was “inactive”.

`CC(=O)O[C@H]1C[C@@]2(C)[C@@H](CC[C@H]3[C@@]4(C)C=CC(=O)[C@@H](C)[C@@H]4[C@H](O)C(=O)[C@@]32C)/C1=C(/CCC=C(C)C)C(=O)O`: the Potency entry is “inactive”.

As for `COC(=O)N[C@H](C(=O)N1[C@@H]2CC[C@@H](C2)[C@H]1c1nc2ccc(-c3ccc4c(c3)C(F)(F)c3cc(-c5cnc([C@@H]6CCC7(CC7)N6C(=O)[C@@H](NC(=O)OC)C(C)C)[nH]5)ccc3-4)cc2[nH]1)C(C)C`, the Potency entry is “inactive”.

`COc1ccc(C2(O)c3ccccc3NC(=O)C2O)cc1` (stereo not given): the Potency entry is “inactive”.

Turning to `O=C(CN1C(=O)C2(CCCC2)NCC1c1cc(F)cc(F)c1)Nc1ccc2c(c1)CC1(C2)C(=O)Nc2ncccc21` (stereo not given), the Potency result is “inactive”.

For the compound `C=C1C(=O)OC2CC3(C)C(CC12)C(C)=CC(O)C3OC(C)=O` (stereo not given), the Potency result is “inactive”.

Turning to `C[C@@H]1O[C@@H](O[C@H]2[C@H](OC(=O)[C@]34CCC(C)(C)C[C@H]3C3=CCC5[C@@]6(C)C[C@H](O)[C@H](O[C@@H]7O[C@H](CO)[C@@H](O[C@H]8OC[C@](O)(CO)[C@H]8O)[C@H](O)[C@H]7O)[C@@](C)(CO)C6[C@H](O)C[C@@]5(C)[C@]3(C)C[C@H]4O)OC[C@H](O)[C@@H]2O)[C@H](O)[C@H](O)[C@H]1O[C@@H]1OC[C@@H](O)[C@H](O[C@@H]2OC[C@](O)(CO)[C@H]2O)[C@H]1O` (stereo not given in full), the activity change, negative = cytotoxicity was -28.7% [at 6.55 µM] (inactive).

With `O=C(O)[C@H](Cc1ccc(Nc2nccc3ccncc23)cc1)NC1=C(Br)C(=O)C12CCCCC2`, the Potency entry is “inactive”.

`CC(C)C(C(=O)N(C)C(C)C(N)=O)N(C)C(=O)C1CCCN1C(=O)/C=C/C=C/C(O)C(C)O` (stereo not given): the Potency entry is “inactive”.

In the case of `Nc1nc2c(c(=O)[nH]1)C[C@@H](CCc1ccc(C(=O)N[C@@H](CCC(=O)O)C(=O)O)cc1)CN2`, the Potency was 0.501 µM (active).

Turning to `CC1(O)CCCC2(C)C1CCC13CC(CO)C(CCC12)C3` (stereo not given), the Potency entry is “inactive”.

For the compound `CC(=O)/C=C/[C@H]1[C@](C)(O)[C@@H](O)[C@H](OC(C)=O)C2C(C)(C)CCC[C@@]21C` (stereo not given in full), the Potency result is “inactive”.

As for `C=C(C(=O)OC)C1C(O)CC2(C)C(=O)CCC(O)(CO)C2C1O` (stereo not given), the Potency entry is “inactive”.
